Key:
[1] = molecular target: Calcium/calmodulin-dependent protein kinase type 1 (Homo sapiens) (UniProt Q14012); conditions: at 1 µM
[2] = molecular target: Calcium/calmodulin-dependent protein kinase type 1 (Homo sapiens) (UniProt Q14012); conditions: at 10 µM
[3] = molecular target: Calcium/calmodulin-dependent protein kinase type II subunit beta (Homo sapiens) (UniProt Q13554); conditions: at 10 µM
[4] = molecular target: Calcium/calmodulin-dependent protein kinase type II subunit gamma (Homo sapiens) (UniProt Q13555); conditions: at 1 µM
[5] = molecular target: Calcium/calmodulin-dependent protein kinase type II subunit gamma (Homo sapiens) (UniProt Q13555); conditions: at 10 µM
[6] = molecular target: Calcium/calmodulin-dependent protein kinase type II subunit delta (Homo sapiens) (UniProt Q13557); conditions: at 1 µM
[7] = molecular target: Calcium/calmodulin-dependent protein kinase type II subunit delta (Homo sapiens) (UniProt Q13557); conditions: at 10 µM
[8] = molecular target: T1, Calcium/calmodulin-dependent protein kinase type IV (Homo sapiens) (UniProt Q16566); conditions: at 1 µM
T1 sequence (whole entry): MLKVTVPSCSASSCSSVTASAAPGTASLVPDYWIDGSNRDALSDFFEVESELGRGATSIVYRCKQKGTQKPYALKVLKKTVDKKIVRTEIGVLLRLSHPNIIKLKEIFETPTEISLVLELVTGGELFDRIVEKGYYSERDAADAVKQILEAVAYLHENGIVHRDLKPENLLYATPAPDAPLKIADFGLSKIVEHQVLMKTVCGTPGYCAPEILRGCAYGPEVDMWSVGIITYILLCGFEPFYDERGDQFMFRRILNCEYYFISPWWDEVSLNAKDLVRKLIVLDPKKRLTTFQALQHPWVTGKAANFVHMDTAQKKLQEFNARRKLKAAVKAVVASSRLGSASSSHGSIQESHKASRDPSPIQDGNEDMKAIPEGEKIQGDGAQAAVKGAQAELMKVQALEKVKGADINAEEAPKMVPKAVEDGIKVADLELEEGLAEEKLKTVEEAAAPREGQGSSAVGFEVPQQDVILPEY

[9] = molecular target: T1, Calcium/calmodulin-dependent protein kinase type IV (Homo sapiens); conditions: at 10 µM
[10] = molecular target: Death-associated protein kinase 1 (Homo sapiens) (UniProt P53355); conditions: at 10 µM
[11] = molecular target: Death-associated protein kinase 2 (Homo sapiens) (UniProt Q9UIK4); conditions: at 1 µM
[12] = molecular target: Death-associated protein kinase 2 (Homo sapiens) (UniProt Q9UIK4); conditions: at 10 µM
[13] = molecular target: T2, Serine/threonine-protein kinase DCLK2 (Homo sapiens) (UniProt Q8N568); conditions: at 1 µM
T2 sequence (whole entry): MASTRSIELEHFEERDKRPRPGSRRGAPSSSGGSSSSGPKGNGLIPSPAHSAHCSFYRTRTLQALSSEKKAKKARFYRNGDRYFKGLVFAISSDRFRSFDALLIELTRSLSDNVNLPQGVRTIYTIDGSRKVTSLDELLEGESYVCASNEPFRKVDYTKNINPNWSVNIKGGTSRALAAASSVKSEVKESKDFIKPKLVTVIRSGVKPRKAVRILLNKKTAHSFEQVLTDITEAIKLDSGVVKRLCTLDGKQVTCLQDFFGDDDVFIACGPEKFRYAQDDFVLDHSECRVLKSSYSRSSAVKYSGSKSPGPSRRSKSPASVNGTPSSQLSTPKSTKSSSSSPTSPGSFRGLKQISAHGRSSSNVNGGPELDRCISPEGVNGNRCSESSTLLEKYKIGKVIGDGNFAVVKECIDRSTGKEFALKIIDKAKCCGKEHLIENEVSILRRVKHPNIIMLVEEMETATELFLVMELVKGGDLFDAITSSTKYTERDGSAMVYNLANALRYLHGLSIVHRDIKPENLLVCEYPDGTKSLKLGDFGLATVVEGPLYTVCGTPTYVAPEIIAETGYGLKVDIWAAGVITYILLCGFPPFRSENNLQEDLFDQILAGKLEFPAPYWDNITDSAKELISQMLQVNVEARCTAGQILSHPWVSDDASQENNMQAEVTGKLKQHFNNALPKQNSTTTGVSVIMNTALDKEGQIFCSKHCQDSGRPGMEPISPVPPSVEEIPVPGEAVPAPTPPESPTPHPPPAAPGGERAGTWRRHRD

[14] = molecular target: T2, Serine/threonine-protein kinase DCLK2 (Homo sapiens); conditions: at 10 µM
[15] = molecular target: T3, Serine/threonine-protein kinase 17A (Homo sapiens) (UniProt Q9UEE5); conditions: at 1 µM
T3 sequence (whole entry): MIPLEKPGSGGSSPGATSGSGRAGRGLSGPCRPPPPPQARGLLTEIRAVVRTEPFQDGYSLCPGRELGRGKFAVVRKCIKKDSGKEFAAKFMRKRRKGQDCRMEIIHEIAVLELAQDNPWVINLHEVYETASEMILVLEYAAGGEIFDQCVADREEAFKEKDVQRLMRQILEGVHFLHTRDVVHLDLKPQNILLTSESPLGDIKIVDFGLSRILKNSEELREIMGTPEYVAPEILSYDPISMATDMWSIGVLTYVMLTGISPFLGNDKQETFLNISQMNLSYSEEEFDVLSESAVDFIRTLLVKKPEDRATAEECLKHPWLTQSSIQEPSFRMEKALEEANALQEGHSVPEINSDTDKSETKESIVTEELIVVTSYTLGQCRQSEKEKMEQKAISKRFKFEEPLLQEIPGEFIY

[16] = molecular target: Calcium/calmodulin-dependent protein kinase type II subunit beta (Homo sapiens) (UniProt Q13554); conditions: at 1 µM
[17] = molecular target: T4, Discoidin domain-containing receptor 2 (Homo sapiens) (UniProt Q16832); conditions: at 1 µM
T4 sequence (whole entry): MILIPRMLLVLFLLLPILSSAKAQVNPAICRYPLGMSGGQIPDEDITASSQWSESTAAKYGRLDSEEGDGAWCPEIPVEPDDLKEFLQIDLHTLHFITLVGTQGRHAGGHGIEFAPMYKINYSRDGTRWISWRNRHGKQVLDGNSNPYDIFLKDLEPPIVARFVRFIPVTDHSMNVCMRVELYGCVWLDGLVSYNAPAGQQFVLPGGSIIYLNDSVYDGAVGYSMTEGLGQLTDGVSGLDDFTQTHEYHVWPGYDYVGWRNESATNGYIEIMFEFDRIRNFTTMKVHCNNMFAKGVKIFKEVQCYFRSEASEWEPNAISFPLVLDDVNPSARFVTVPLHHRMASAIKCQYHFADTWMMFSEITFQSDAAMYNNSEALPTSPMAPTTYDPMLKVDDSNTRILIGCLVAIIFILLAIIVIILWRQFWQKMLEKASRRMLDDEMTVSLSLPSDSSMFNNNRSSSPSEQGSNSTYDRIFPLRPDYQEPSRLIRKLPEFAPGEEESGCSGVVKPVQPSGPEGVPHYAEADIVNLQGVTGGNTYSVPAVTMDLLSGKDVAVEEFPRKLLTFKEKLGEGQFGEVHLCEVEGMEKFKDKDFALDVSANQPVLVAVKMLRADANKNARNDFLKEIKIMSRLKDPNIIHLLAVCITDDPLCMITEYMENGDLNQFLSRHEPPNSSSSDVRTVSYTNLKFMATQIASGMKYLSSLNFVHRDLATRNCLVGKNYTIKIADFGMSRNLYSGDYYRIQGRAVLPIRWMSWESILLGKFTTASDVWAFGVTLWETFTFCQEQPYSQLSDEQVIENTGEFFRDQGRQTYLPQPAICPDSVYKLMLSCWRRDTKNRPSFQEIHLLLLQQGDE

[18] = molecular target: T4, Discoidin domain-containing receptor 2 (Homo sapiens); conditions: at 10 µM
[19] = molecular target: T5, Myotonin-protein kinase (Homo sapiens) (UniProt Q09013); conditions: at 1 µM
T5 sequence (whole entry): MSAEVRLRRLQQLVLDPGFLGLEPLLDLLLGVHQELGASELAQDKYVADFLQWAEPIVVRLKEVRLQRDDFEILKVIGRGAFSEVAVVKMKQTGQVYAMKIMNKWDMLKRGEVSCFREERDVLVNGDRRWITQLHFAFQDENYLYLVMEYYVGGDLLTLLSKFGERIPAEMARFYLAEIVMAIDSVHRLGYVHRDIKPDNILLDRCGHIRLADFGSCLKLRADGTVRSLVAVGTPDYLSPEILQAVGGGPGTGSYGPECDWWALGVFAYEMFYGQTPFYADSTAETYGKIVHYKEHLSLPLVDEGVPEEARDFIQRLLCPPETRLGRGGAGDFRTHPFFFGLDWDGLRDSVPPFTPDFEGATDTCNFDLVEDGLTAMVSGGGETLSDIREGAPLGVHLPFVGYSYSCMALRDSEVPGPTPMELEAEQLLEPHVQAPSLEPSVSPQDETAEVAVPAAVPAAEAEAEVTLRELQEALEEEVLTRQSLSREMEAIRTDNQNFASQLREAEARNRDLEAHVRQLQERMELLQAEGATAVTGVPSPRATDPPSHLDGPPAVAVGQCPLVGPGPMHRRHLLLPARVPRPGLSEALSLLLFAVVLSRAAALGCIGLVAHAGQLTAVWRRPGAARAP

[20] = molecular target: T5, Myotonin-protein kinase (Homo sapiens); conditions: at 10 µM

Death-associated protein kinase 1 (Homo sapiens), sequence (P53355 whole entry, looked up): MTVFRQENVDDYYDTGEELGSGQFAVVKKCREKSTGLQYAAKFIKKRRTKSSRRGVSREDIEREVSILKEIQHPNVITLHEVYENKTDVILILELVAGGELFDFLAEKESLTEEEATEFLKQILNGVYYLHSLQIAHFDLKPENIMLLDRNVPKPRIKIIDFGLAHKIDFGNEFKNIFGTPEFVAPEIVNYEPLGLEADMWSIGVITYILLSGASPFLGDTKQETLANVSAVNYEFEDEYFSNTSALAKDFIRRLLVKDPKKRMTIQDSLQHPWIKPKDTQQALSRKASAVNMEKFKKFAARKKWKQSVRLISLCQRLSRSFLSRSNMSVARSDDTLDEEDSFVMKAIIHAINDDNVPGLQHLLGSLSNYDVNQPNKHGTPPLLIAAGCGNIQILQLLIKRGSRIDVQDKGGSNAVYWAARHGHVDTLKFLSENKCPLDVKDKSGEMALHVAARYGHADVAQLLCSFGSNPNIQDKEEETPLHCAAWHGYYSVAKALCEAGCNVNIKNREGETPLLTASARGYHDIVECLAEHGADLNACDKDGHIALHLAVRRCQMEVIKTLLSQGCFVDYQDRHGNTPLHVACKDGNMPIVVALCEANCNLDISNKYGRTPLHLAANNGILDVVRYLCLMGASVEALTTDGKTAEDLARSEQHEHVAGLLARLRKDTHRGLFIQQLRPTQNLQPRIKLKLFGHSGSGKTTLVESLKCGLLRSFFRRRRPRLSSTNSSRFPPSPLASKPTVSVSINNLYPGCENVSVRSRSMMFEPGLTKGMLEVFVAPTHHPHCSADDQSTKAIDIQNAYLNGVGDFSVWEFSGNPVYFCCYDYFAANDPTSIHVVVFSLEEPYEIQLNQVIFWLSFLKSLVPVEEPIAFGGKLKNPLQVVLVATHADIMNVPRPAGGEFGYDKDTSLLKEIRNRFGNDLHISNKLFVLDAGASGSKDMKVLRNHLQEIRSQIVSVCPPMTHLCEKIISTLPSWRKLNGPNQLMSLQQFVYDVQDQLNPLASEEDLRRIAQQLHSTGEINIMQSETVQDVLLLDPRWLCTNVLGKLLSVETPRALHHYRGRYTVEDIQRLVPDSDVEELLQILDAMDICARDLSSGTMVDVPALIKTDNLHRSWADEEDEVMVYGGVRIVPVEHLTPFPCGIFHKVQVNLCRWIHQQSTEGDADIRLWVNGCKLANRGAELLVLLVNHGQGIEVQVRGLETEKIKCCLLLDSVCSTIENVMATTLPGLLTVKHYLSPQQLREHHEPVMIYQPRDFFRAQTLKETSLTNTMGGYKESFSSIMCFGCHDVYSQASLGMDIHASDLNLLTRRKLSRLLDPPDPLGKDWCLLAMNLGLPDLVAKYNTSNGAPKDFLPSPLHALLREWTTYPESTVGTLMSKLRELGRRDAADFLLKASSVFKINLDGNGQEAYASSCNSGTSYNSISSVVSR
Calcium/calmodulin-dependent protein kinase type 1 (Homo sapiens), sequence (Q14012 whole entry, looked up): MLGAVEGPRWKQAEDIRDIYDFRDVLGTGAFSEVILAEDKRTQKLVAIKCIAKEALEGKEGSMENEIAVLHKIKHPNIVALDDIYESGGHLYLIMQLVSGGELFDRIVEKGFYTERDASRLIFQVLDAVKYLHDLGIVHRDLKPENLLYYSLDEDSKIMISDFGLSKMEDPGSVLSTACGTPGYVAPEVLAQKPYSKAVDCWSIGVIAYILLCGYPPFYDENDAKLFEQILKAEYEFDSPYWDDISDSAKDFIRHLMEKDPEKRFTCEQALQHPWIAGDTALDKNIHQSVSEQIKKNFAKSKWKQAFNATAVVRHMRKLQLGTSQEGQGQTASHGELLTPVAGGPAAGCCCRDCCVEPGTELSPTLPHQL
Calcium/calmodulin-dependent protein kinase type II subunit beta (Homo sapiens), sequence (Q13554 whole entry, the tested form may be a part): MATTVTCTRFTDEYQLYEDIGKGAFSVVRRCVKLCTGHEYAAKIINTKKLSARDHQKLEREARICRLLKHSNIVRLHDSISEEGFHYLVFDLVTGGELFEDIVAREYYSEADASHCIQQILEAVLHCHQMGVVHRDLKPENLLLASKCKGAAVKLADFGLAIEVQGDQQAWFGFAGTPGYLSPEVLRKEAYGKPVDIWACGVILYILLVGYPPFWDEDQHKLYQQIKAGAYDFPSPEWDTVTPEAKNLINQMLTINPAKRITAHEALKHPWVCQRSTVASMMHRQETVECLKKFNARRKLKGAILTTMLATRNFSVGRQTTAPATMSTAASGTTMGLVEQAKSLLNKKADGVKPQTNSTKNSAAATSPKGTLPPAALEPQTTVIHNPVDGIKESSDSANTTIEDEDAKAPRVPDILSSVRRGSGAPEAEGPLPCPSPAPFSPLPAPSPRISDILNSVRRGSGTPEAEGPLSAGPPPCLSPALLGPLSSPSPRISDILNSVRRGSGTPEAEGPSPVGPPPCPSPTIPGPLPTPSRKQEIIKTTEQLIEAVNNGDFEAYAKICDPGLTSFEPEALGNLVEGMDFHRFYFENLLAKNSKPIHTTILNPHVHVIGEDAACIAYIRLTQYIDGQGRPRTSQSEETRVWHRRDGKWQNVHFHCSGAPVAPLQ
Calcium/calmodulin-dependent protein kinase type II subunit gamma (Homo sapiens), sequence (Q13555 whole entry): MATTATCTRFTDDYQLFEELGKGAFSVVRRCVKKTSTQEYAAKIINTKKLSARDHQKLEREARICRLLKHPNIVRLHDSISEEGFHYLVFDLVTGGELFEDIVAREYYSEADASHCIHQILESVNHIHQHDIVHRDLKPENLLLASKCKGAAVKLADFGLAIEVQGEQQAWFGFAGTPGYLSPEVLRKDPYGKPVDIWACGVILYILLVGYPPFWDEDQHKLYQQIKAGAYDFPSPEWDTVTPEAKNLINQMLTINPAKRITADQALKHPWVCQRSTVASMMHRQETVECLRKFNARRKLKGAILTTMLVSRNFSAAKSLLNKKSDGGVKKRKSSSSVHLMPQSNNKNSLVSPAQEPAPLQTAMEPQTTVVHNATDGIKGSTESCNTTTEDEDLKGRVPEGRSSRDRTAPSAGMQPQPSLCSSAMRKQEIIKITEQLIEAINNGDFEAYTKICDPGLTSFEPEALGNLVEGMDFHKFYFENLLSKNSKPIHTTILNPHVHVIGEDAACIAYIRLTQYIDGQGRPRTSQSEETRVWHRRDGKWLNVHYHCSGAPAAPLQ
Death-associated protein kinase 2 (Homo sapiens), sequence (Q9UIK4 whole entry, looked up): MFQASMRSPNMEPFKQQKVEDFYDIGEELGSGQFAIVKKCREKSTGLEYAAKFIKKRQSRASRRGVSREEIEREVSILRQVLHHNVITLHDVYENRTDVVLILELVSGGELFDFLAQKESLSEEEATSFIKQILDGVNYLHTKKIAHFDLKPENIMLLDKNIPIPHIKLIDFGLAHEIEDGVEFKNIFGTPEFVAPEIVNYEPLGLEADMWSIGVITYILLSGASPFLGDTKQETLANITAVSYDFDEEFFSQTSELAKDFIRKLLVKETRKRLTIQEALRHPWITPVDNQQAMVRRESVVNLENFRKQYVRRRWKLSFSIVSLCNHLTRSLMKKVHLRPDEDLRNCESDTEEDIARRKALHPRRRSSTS
Calcium/calmodulin-dependent protein kinase type II subunit delta (Homo sapiens), sequence (Q13557 whole entry): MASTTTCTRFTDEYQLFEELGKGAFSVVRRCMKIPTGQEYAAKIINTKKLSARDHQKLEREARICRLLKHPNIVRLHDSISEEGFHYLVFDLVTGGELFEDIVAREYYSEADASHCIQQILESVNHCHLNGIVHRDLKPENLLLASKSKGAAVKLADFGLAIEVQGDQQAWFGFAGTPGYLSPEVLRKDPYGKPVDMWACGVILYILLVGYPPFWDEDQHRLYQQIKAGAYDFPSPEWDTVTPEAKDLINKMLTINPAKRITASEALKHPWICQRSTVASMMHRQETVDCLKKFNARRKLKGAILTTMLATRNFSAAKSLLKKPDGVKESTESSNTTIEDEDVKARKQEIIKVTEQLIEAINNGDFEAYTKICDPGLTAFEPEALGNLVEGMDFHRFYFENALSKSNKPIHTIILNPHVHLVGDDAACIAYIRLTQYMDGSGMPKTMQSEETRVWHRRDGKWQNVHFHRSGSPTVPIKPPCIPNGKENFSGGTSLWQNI

Structure (SMILES)	residual activity [1]	residual activity [2]	residual activity [3]	residual activity [4]	residual activity [5]	residual activity [6]	residual activity [7]	residual activity [8]	residual activity [9]	residual activity [10]	residual activity [11]	residual activity [12]	residual activity [13]	residual activity [14]	residual activity [15]	residual activity [16]	residual activity [17]	residual activity [18]	residual activity [19]	residual activity [20]
CC(C)(C)c1nc2c3ccc(F)cc3c3c(=O)[nH]ccc3c2[nH]1	60%	9%	33%	21%	3%	24%	11%	1%	0%	3%	11%	14%	38%	27%	0%	–	–	–	–	–
O=C(O)/C=C/c1cc(Br)c(Br)c(Br)c1Br	102%	74%	39%	98%	31%	83%	26%	94%	80%	62%	91%	39%	98%	68%	79%	78%	93%	95%	93%	76%
O=c1cc(N2CCNCC2)oc2c(-c3ccccc3)cccc12	105%	80%	84%	104%	88%	101%	77%	–	87%	82%	98%	102%	–	70%	69%	91%	–	–	134%	141%
O=C1NC(=O)c2c1c1c3ccccc3[nH]c1n1cncc21	61%	36%	14%	15%	7%	12%	6%	61%	62%	41%	9%	-1%	96%	85%	10%	22%	85%	91%	–	–
NC(=O)c1ccc(-c2nc(-c3ccc4c(c3)OCCO4)c(-c3ccccn3)[nH]2)cc1	91%	73%	88%	–	–	100%	98%	–	–	78%	–	–	–	–	89%	–	98%	97%	93%	97%
Nc1n[nH]c2nc3ccccc3nc12	87%	68%	16%	86%	28%	86%	36%	121%	87%	96%	–	–	98%	84%	86%	75%	–	–	98%	76%
Nc1ncnc2c1cnn2-c1ccccc1	99%	69%	35%	91%	51%	98%	63%	125%	92%	86%	95%	–	71%	69%	–	–	–	–	–	–
CC(C)N(CCC(=O)c1ccc2ccccc2c1)Cc1ccccc1	100%	80%	84%	–	–	–	–	–	–	76%	–	–	80%	80%	–	88%	–	–	–	131%
CC(C)(C)n1nc(Cc2cccc3ccccc23)c2c(N)ncnc21	105%	88%	68%	106%	78%	106%	78%	122%	74%	88%	96%	106%	85%	107%	120%	89%	75%	29%	108%	119%
Cn1c2ccccc2c2c3c(c4c5ccccc5n(CCC#N)c4c21)CNC3=O	80%	32%	10%	2%	-5%	1%	1%	100%	58%	73%	93%	105%	56%	60%	36%	11%	–	–	121%	114%
O=C(c1ccccc1)c1ccc(N2CCOCC2)cc1O	95%	98%	71%	–	78%	100%	76%	111%	–	100%	89%	–	64%	93%	–	–	111%	93%	138%	–
O=C1NC(=O)C(c2cn(CCCO)c3ncccc23)=C1c1cnccn1	93%	97%	70%	88%	74%	80%	64%	–	–	83%	65%	59%	95%	78%	89%	75%	93%	96%	–	82%

Source: ChEMBL document CHEMBL2218924, “A broad activity screen in support of a chemogenomic map for kinase signalling research and drug discovery” (Biochem J, 2013)
